Assay outcomes: PubChem, National Center for Advancing Translational Sciences (NCATS)
MARV entry inh: qHTS for inhibitors of binding or entry into cells for Marburg Virus | Marburg virus pseudotyped entry inhibition, cell reporter | Potency, µM (highest dose often 37.8 µM), without a hit: at the top dose activity change, negative = inhibition, most hits filed as inhibitors | actives 1.8% (n = 300,000) | AID 540276, 2011; calls by dose curve; tested in HEK293 cells; also: potency is read from the fitted curve at half-maximal effect; % is scaled to controls: 0 for no effect and ±100 for the full control effect
Shiga inhibitor: A qHTS for Small Molecule Inhibitors of Shiga Toxin; inhibition, % at 38.7 µM; Vero cells, Shiga toxin protein synthesis inhibition reporter; actives 9.2% (n = 290,000); in the data active = inhibition mostly above about 28%, no sharp cut-off; inactive = mostly below about 43%; also: 0% is about no effect
LASV entry inh: qHTS for Inhibitors of binding or entry into cells for Lassa Virus; actives 1.2% (n = 300,000); Potency, µM (titrated, usually from 37.9 µM), for inactives: at the highest dose activity change, negative = inhibition, most hits filed as inhibitors; Lassa virus pseudotype entry inhibition, cell reporter; calls by dose curve; tested in HEK293 cells; also: potency is read from the fitted curve at half-maximal effect; % is scaled to controls: 0 for no effect and ±100 for the full control effect; nearly all actives have a fitted effect of over 50% in size
HCV inh: qHTS Assay for Inhibitors of Hepatitis C Virus (HCV). Huh7.5.1 HCVcc-Cre infection, luciferase reporter, 44 h. Potency, µM (highest dose often 41.8 µM), for inactives: top-dose activity change, negative = inhibition, most hits filed as inhibitors. actives 3.4% (n = 340,000). AID 651820, 2012; active = well fitted inhibition curve with a large enough effect; inconclusive = small, poorly fitted or top-dose-only effect, or another doubt; inactive = no such curve, though single readings can be large or run the other way; also: potency is read from the fitted curve at half-maximal effect; % is scaled to controls: 0 for no effect and ±100 for the full control effect
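After 44 h co-culture of compound, cells and HCVcc-Cre (~0.5 moi), substrate is added for 15 min at room temperature and luciferase measured over 15 sec. Cells were seeded at 1,000/well and pre-cultured 4 h.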
FMDV inh: High Throughput Screening for Foot and Mouth Disease Virus Antivirals | FMDV antiviral cell-based qHTS | Potency, µM (doses to about 57.9 µM), for inactives: top-dose activity change, negative = inhibition, most hits filed as inhibitors | actives 1.2% (n = 410,000); calls by dose curve; tested in HEK293T cells; also: read-out not given here; potency is read from the fitted curve at half-maximal effect; % is scaled to controls: 0 for no effect and ±100 for the full control effect; nearly all actives have a fitted effect of over 45% in size
CHX counter: Cycloheximide Counterscreen for Small Molecule Inhibitors of Shiga Toxin. cell reporter, cycloheximide protein synthesis inhibition counterscreen. actives 12% (n = 300,000). max response, %; in the data active = max response mostly above about 13%, no sharp cut-off; inactive = mostly below about 14%; also: read at 38.3 µM for the half of the compounds with a filed dose; 0% is about no effect
* marks the source's active call; other numbers are inactive results; ? = inconclusive; · = not tested or not shown; [ ] = remark or other dose. The list is not random: actives were taken first. Their share in the collection is about 13%.

SMILES | MARV entry inh | Shiga inhibitor | LASV entry inh | HCV inh | FMDV inh | CHX counter
Cn1c(=O)c(/C=C/c2ccc(F)cc2)nc2ccccc21 | 7.3% | 75.0* | -11.5% | ? | 42.7% | 35.6*
Cc1ccc(NC(=O)c2c(C(F)(F)F)nn(C)c2SCc2ccc(Cl)cc2)cc1C | ? | 46.0* | 7.1% | 5.5% | -8.2% | 22.1*
CCc1c(C)nc2ncnn2c1NC1CCCc2ccccc21 (configuration not stated) | 0.1% | -4.4 | -12.6% | ? | ? | 1.0
Cc1cc(/C=C2\C(=N)N3N=CSC3=NC2=O)c(C)n1Cc1ccccc1 | ? | 52.3 | -22.5% | -5.4% | 17.6% | 14.2*
N#Cc1cc2cc3c(cc2nc1SCC(=O)N1CCOCC1)OCCO3 | ? | 74.2* | ? | 4.0% | ? | 51.8*
Cc1ccc(/C=N/n2nnnc2N)cc1 | ? | · | 3.7%[46.1 µM] | 17.5% | 40.0% | ·
Cc1ccc(NC(=O)c2c(C(F)(F)F)nn(C)c2SCc2cccc(C(F)(F)F)c2)cc1C | ? | 51.4* | ? | ? | -27.4% | 20.3*
CC(=O)c1ccc(NC(=S)N2CCC(Cc3ccccc3)CC2)cc1 | 26.8% | 48.7 | -10.8% | ? | -9.3% | 17.3*
COc1ccc(CC(=O)N2CCc3ccccc3C2)cc1 | · | 23.8* | · | -7.0% | 31.5% | 22.1*
COc1cc(/C=N/NC(=O)CN2CCCCC2)ccc1OCc1ccc(Br)cc1 | ? | -1.8 | ? | 10µM* | -2.8% | 12.4*
O=[N+]([O-])c1ccc2nc(-c3ccccc3)[nH]c2c1 | ? | 24.7 | -11.0% | -2.6% | -14.9% | 41.5*
CN1CCc2c(sc(NC(=O)C3CCCCC3)c2C(N)=O)C1 | · | 13.8 | · | 6.2% | 5.0% | -1.3
O=C(CNc1ccc(F)cc1)c1ccccc1 | ? | 52.2 | 7.5% | -10.1% | 49.1% | 23.1*
O=C(c1ccc(OCC2CCCO2)cc1)N1CCN(c2ccccc2)CC1 (configuration not stated) | 8.1% | -1.5 | -5.4% | -6.9% | -14.6% | -3.4
Cn1c(C(=O)N2CCc3ccccc3C2)cc2oc3ccccc3c21 | ? | 61.0* | 8.4% | -8.1% | 34.7% | 37.7*
O=C(Nc1ccccc1)c1ccc(Cl)c(S(=O)(=O)Nc2ccccc2)c1 | ? | · | -18.1%[46.1 µM] | · | 68.6% | ·
CCCc1cc(=O)[nH]c(SCC(=O)c2c(C)[nH]c3ccccc23)n1 | · | -0.5 | · | -2.8% | 2.4% | -2.2
Cc1cccc(-c2nc(C)c(CCNC(=O)C(=O)Nc3ccccc3C#N)s2)c1 | · | · | -24.0%[46.1 µM] | · | -18.8% | ·
Cc1cccc(N2CCN(C(=O)C3CCN(S(=O)(=O)c4cccnc4)CC3)CC2)c1C | 0.0% | -13.5 | · | ? | ? | -4.1
COc1ccc(C(=O)Nn2c(SCC(=O)NCc3ccccc3)nc3ccccc3c2=O)cc1 | ? | 43.8 | ? | -3.0% | ? | 50.8*
O=C(Nc1ccc(Cl)c(S(=O)(=O)N2CCCCC2)c1)c1cccnc1 | · | · | · | 14.1µM* | 0.0% | ·
O=C(Nc1cccc(F)c1)Nc1ccnn1C1CCN(C(=O)c2cscn2)CC1 | ? | 51.2* | 9.6% | 24.1% | 29.0% | 41.3*
COc1ccccc1C(=O)NNC(=O)c1ccc(F)cc1 | 14.8% | 65.0* | 7.6% | 19.2% | 23.0% | 57.0*
CC1CC1C(=O)OCC(=O)NC(=O)NC12CC3CC(CC(C3)C1)C2 (configuration not stated) | ? | 86.4* | -2.1% | 1.6% | 21.1% | 42.7*
COc1cc(/C=C/C(=O)O)ccc1O | · | · | · | 19.6% | -5.6% | ·
SMILES | MARV entry inh | Shiga inhibitor | LASV entry inh | HCV inh | FMDV inh | CHX counter
CCOC(=O)Cn1c(=O)oc2cc(S(=O)(=O)N(C)Cc3ccccc3)ccc21 | · | -4.5 | · | 4.5% | -15.0% | 0.6
CNS(=O)(=O)c1cccc(C(=O)OCC(=O)NCCCc2ccccc2)c1 | · | -6.6 | · | 7.4% | 0.0% | -3.1
COc1ccccc1NC(C#N)c1ccccc1OCc1ccccc1 (configuration not stated) | ? | 25.5 | -23.7% | 15.2% | 7.7% | 17.5
CCCN1CCC(=O)N(CCSc2ccc(C)cc2)CC1 | · | 53.3* | · | -5.0% | 32.8% | 37.6*
COc1ccc(OC)c(C(=O)NC(CC(N)=O)c2ccc(NCC3CC3)c([N+](=O)[O-])c2)c1 (configuration not stated) | · | -3.5 | · | -1.3% | 3.2% | -2.7
CC(C)(C)c1ccc(-c2noc(CCC(N)=O)n2)cc1 | 1.46µM* | 71.5* | ? | 4.1% | -25.5% | 34.5*
Cc1ccc(C)c(NC(=O)c2cc3c([nH]c4ccccc43)c(C)n2)c1 | 2.2% | -9.1 | 1.5% | 5.3% | 4.2% | 11.3
CC(=O)Nc1cccc(-c2csc(Nc3ccc(C)cn3)n2)c1 | ? | 97.6* | 1.78µM* | ? | -33.3% | 69.0*
CCn1c(SCC(=O)Nc2nc3ccccc3s2)nnc1-c1ccc(Br)cc1 | -0.8% | 22.6 | 24.0% | 0.7% | 10.3% | 1.0
CC(C)CNS(=O)(=O)c1ccc(CCC(=O)Nc2cc(Cl)ccc2Oc2ccccc2)cc1 | -5.9%[46.1 µM] | -4.9 | ? | ? | ? | -1.3
NC(=S)Nc1ccccc1Br | 4.3% | 28.4 | 18.4% | 8.8% | 0.0% | 11.0
COc1ccc(-c2cn3cc(C(=O)NN)ccc3n2)cc1 | ? | 41.7* | ? | 3.2% | 29.8% | 23.6*
Cc1cnc(NC(=O)c2ccc(OCC3CCCO3)cc2)s1 (configuration not stated) | ? | 61.8 | 1.78µM* | -19.5% | -83.1% | 8.2
O=C(c1ccco1)N1CCN(C(=O)C(c2ccccc2)c2ccccc2)CC1 | ? | -2.7 | -18.1% | -9.1% | -20.5% | -0.7
COc1ccc(-n2c(Cc3cccn3C)nnc2SCC(=O)Nc2ccc(C)cc2C)cc1 | -0.1% | -15.4 | -26.0% | ? | -4.4% | -4.2
O=c1c2cn[nH]c2nc(SCc2ccc3c(c2)OCCO3)n1-c1ccccc1 | ? | -12.8 | ? | ? | 25.1µM* | 1.9
O=C(/C=C/c1cccs1)NNC(=O)c1cccc([N+](=O)[O-])c1 | 8.1%[46.1 µM] | · | 20.9%[46.1 µM] | -13.7% | 9.1% | ·
Cc1oc2ccc(O)c(CN3CCOCC3)c2c1C(=O)Nc1cccc(C(F)(F)F)c1 | -8.2%[46.1 µM] | · | -7.8%[46.1 µM] | · | 0.0% | ·
Cc1cccc(N(CC(=O)Nc2ccccc2F)S(C)(=O)=O)c1 | 19.3% | -16.6 | 5.0% | -0.1% | 18.8% | -2.7
CC(C)c1ccc(NC(=O)COC(=O)CC2CCCC2)cc1 | 15.6% | · | ? | 33.1% | -3.3% | ·
